Hit rate of the full screen: of about 5,500 compounds, about 2,000 (36%) were called active. About 18% were inconclusive and are not listed. No stated cut-off is given here; in the data, active means normalized growth mostly below about 0.91 (no sharp cut-off); inconclusive means no clear call, values can overlap the other calls; inactive means mostly above about 0.92. The list shows a part of the results.
Test: chemical genetic growth profiling, strain panel (AID 1159580);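 further: tested at 20 µM; growth read once vehicle control cultures reached saturation at 30 °C; 1 = growth at the plate median or of vehicle wells; lower values mean less growth of the strain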
Settings: growth OD

Measured: normalized growth

OC(CCN1CCCC1)(c1ccccc1)C1CCCCC1 (centres undefined)
inactive: S. cerevisiae deletion strains, locus YJR043C, strain POL32, hits give low values 1.01 | S. cerevisiae deletion strains, locus YJR066W, strain TOR1, hits give low values 0.973 | S. cerevisiae deletion strains, locus YKL009W, strain mrt4, hits give low values 0.977 | S. cerevisiae deletion strains, locus YKL068W, hits give low values 0.985 | S. cerevisiae deletion strains, locus YKL085W, strain MDH1 (second series), hits give low values 0.977 | S. cerevisiae deletion strains, locus YKL085W, strain MDH1, hits give low values 0.977 | S. cerevisiae deletion strains, locus YKL160W, strain elf1, hits give low values 0.975 | S. cerevisiae deletion strains, locus YKL190W, strain CNB1, hits give low values 0.996 | S. cerevisiae deletion strains, locus YKR001C, strain vps1, hits give low values 0.985 | S. cerevisiae deletion strains, locus YKR026C, strain gcn3, hits give low values 0.986 | S. cerevisiae deletion strains, locus YKR091W, strain srl3, hits give low values 0.992 | S. cerevisiae deletion strains, locus YLL001W, strain dnm1, hits give low values 0.956 | S. cerevisiae deletion strains, locus YLL026W, hits give low values 0.974 | S. cerevisiae deletion strains, locus YLL041C, strain sdh2, hits give low values 0.988 | S. cerevisiae deletion strains, locus YLR027C, strain aat2, hits give low values 0.969 | S. cerevisiae deletion strains, locus YLR039C, strain RIC1, hits give low values 1.05 | S. cerevisiae deletion strains, locus YLR058C, strain SHM2, hits give low values 0.994 | S. cerevisiae deletion strains, locus YLR102C, strain apc9, hits give low values 0.972 | S. cerevisiae deletion strains, locus YLR113W, strain HOG1, hits give low values 1 | S. cerevisiae deletion strains, locus YLR221C, strain rsa3, hits give low values 0.995 | S. cerevisiae deletion strains, locus YLR258W, strain gsy2, hits give low values 1 | S. cerevisiae deletion strains, locus YLR262C, strain YPT6 (second series), hits give low values 0.998 | S. cerevisiae deletion strains, locus YLR262C, strain YPT6, hits give low values 1.07 | S. cerevisiae deletion strains, locus YLR268W, strain sec22, hits give low values 0.946 | S. cerevisiae deletion strains, locus YLR320W, strain mms22, hits give low values 0.968 | S. cerevisiae deletion strains, locus YLR330W, strain CHS5, hits give low values 0.992 | S. cerevisiae deletion strains, locus YLR342W, strain FKS1 (second series), hits give low values 0.992 | S. cerevisiae deletion strains, locus YLR342W, strain FKS1, hits give low values 0.963 | S. cerevisiae deletion strains, locus YLR357W, strain rsc2, hits give low values 0.973 | S. cerevisiae deletion strains, locus YLR370C, strain arc18, hits give low values 0.972 | S. cerevisiae deletion strains, locus YLR371W, strain rom2, hits give low values 0.958 | S. cerevisiae deletion strains, locus YLR384C, strain iki3, hits give low values 0.969 | S. cerevisiae deletion strains, locus YLR418C, strain cdc73, hits give low values 0.957 | S. cerevisiae deletion strains, locus YML016C, strain PPZ1, hits give low values 0.991 | S. cerevisiae deletion strains, locus YML032C, strain rad52, hits give low values 0.97 | S. cerevisiae deletion strains, locus YML120C, strain ndi1, hits give low values 0.972 | S. cerevisiae deletion strains, locus YML124C, strain tub3, hits give low values 0.983 | S. cerevisiae deletion strains, locus YMR058W, strain fet3, hits give low values 0.981 | S. cerevisiae deletion strains, locus YMR078C, strain ctf18, hits give low values 0.966 | S. cerevisiae deletion strains, locus YMR125W, strain sto1, hits give low values 1 | S. cerevisiae deletion strains, locus YMR129W, hits give low values 0.99 | S. cerevisiae deletion strains, locus YMR205C, strain PFK2, hits give low values 0.985 | S. cerevisiae deletion strains, locus YMR223W, strain ubp8, hits give low values 0.999 | S. cerevisiae deletion strains, locus YMR231W, strain pep5, hits give low values 1 | S. cerevisiae deletion strains, locus YMR263W, strain SAP30, hits give low values 1 | S. cerevisiae deletion strains, locus YMR307W, strain GAS1, hits give low values 0.991 | S. cerevisiae deletion strains, locus YNL067W, strain RPL9B, hits give low values 0.998 | S. cerevisiae deletion strains, locus YNL071W, strain lat1, hits give low values 1.01 | S. cerevisiae deletion strains, locus YNL128W, strain TEP1, hits give low values 0.982 | S. cerevisiae deletion strains, locus YNL183C, strain NPR1, hits give low values 0.989 | S. cerevisiae deletion strains, locus YNL209W, strain ssb2, hits give low values 0.993 | S. cerevisiae deletion strains, locus YNL233W, strain BNI4, hits give low values 1.01 | S. cerevisiae deletion strains, locus YNL248C, strain rpa49, hits give low values 1.01 | S. cerevisiae deletion strains, locus YNL250W, strain rad50, hits give low values 0.967 | S. cerevisiae deletion strains, locus YNL271C, strain bni1, hits give low values 0.987 | S. cerevisiae deletion strains, locus YNL298W, strain CLA4, hits give low values 0.97 | S. cerevisiae deletion strains, locus YNL307C, strain MCK1, hits give low values 0.976 | S. cerevisiae deletion strains, locus YNL322C, strain KRE1 (second series), hits give low values 0.981 | S. cerevisiae deletion strains, locus YNR049C, strain mso1, hits give low values 0.998 | S. cerevisiae deletion strains, locus YNR052C, strain pop2, hits give low values 0.98 | S. cerevisiae deletion strains, locus YOL006C, strain TOP1, hits give low values 1.02 | S. cerevisiae deletion strains, locus YOL012C, strain htz1 0.758 | S. cerevisiae deletion strains, locus YOL147C, strain pex11, hits give low values 0.975 | S. cerevisiae deletion strains, locus YOR001W, strain rrp6, hits give low values 0.965 | S. cerevisiae deletion strains, locus YOR061W, strain CKA2, hits give low values 0.987 | S. cerevisiae deletion strains, locus YOR069W, strain VPS5, hits give low values 0.989 | S. cerevisiae deletion strains, locus YOR070C, strain gyp1, hits give low values 1 | S. cerevisiae deletion strains, locus YOR080W, strain dia2, hits give low values 0.983 | S. cerevisiae deletion strains, locus YOR083W, strain WHI5, hits give low values 0.956 | S. cerevisiae deletion strains, locus YOR106W, strain vam3, hits give low values 0.979 | S. cerevisiae deletion strains, locus YOR136W, strain idh2, hits give low values 0.982 | S. cerevisiae deletion strains, locus YOR144C, strain elg1, hits give low values 0.979 | S. cerevisiae deletion strains, locus YOR184W, strain ser1, hits give low values 0.985 | S. cerevisiae deletion strains, locus YOR231W, strain MKK1, hits give low values 0.963 | S. cerevisiae deletion strains, locus YOR265W, strain rbl2, hits give low values 0.988 | S. cerevisiae deletion strains, locus YOR270C, strain vph1, hits give low values 0.965 | S. cerevisiae deletion strains, locus YOR290C, strain snf2, hits give low values 1.01 | S. cerevisiae deletion strains, locus YOR316C, strain cot1, hits give low values 0.97 | S. cerevisiae deletion strains, locus YPL051W, strain arl3, hits give low values 0.987 | S. cerevisiae deletion strains, locus YPL078C, strain atp4, hits give low values 0.945 | S. cerevisiae deletion strains, locus YPL106C, strain sse1, hits give low values 1 | S. cerevisiae deletion strains, locus YPL240C, strain hsp82, hits give low values 0.978 | S. cerevisiae deletion strains, locus YPL256C, strain CLN2, hits give low values 1.02 | S. cerevisiae deletion strains, locus YPR119W, strain clb2, hits give low values 0.981 | S. cerevisiae deletion strains, locus YPR141C, strain kar3, hits give low values 0.978 | S. cerevisiae deletion strains, locus YPR163C, strain tif3, hits give low values 0.974 | S. cerevisiae deletion strains, locus YPR167C, strain met16, hits give low values 0.978 | S. cerevisiae deletion strains, strain wtn01, hits give low values 0.964 | S. cerevisiae strains, strain wild type, hits give low values 0.996
